We go through five molecules from PubChem BioAssay.

Assay [1] in a line: small molecules captured by biotinylated probe aFSTL3 – biochemical, small-molecule microarray, fluorescence 635/667, stem cell growth factor project, primary screen (AID 1064).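 Note: measures binding of the biotinylated anti-FSTL3 antibody to printed compounds.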 Conditions: higher = more signal.
Assay [2] is described as follows: binders from COS7 lysate, DM2A8 probe, primary screen, torsin A project, cell lysate, small-molecule microarray, fluorescence 635/667 (AID 1065). The note with it: higher = more signal, COS7 lysate expressing mutant human TOR1A.
A short description of assay [3]: small molecules captured by biotinylated probe aFGF2 – biochemical, small-molecule microarray, fluorescence 635/667, stem cell growth factor project, primary screen (AID 1067).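 Note: measures binding of biotinylated aFGF2 protein to printed compounds on slides; z-score merges feature fluorescence and signal-to-noise across triplicate slides.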 The note with it: higher = more signal.
The nature of assay [4]: small molecules captured by biotinylated probe aFGF10 – biochemical, small-molecule microarray, fluorescence 635/667, stem cell growth factor project, primary screen (AID 1071).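 Note: score merges 667 nm spot intensity and signal to noise from triplicate slides.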 The note with it: higher = more signal.
In assay [5] the target is Neurogenic locus notch homolog protein 2 (Homo sapiens) (UniProt Q04721). Nature of the assay: small molecules binding Notch2 protein – biochemical, small-molecule microarray, 635 nm fluorescence, stem cell growth factors, primary screen (AID 1073). Conditions: higher = more signal.
In assay [6] the target is Pro-neuregulin-1, membrane-bound isoform (Homo sapiens) (UniProt Q02297). Nature of the assay: small molecules binding neuregulin-1 protein – biochemical, small-molecule microarray, fluorescence 635/667, psychiatric disease protein project, primary screen (AID 1075).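 Note: score combines 667 nm spot fluorescence with signal to noise.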 The note with it: NRG1 binding, 635 nm fluorescence, higher = more signal.
Chain of Pro-neuregulin-1, membrane-bound isoform (Homo sapiens) (Q02297 whole entry, looked up, the tested form may be a part, canonical isoform): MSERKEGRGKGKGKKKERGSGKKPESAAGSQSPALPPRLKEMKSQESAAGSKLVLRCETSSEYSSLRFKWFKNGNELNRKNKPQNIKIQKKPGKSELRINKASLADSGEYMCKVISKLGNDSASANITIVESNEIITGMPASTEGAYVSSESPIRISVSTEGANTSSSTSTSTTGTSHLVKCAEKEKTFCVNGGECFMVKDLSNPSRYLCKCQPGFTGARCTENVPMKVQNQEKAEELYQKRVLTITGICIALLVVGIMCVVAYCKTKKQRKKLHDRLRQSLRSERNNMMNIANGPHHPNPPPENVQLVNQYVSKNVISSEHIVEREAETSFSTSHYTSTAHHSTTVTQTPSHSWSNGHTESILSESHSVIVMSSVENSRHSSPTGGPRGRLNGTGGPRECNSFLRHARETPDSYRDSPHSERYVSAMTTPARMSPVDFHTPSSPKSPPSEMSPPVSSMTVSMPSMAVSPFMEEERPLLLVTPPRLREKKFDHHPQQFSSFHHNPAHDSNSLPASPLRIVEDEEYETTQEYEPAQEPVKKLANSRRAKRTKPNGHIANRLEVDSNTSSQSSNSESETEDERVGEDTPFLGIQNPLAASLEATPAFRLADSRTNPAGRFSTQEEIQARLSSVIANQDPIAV
Assay [7] concerns Neuregulin-1 EGF-like domain. Put plainly: small molecules binding NRG1 EGF domain – biochemical, small-molecule microarray, 635 nm fluorescence, primary screen (AID 1081).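 Note: binding of the protein to compounds printed on small-molecule microarray slides.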 Conditions: higher = more signal.
Assay [8] is described as follows: FRG1 expression reporter modulators in myotubes – cell-based, C2C12 myotubes, firefly/Renilla luciferase, luminescence, FRG1 inhibition for FSHD, primary screen (AID 1084). The note with it: FRG1 promoter luciferase, higher = more signal, called active from +8 up or from −8 down.
Assay [9] in a line: small molecules captured by biotinylated probe aFST – biochemical, small-molecule microarray, fluorescence 635/667, stem cell growth factor project, primary screen (AID 1086).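 Note: score merges 667 nm fluorescence with signal-to-noise of each printed compound spot.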 The note with it: higher = more signal.
The nature of assay [10]: binders of probe aHhip on microarray, primary screen, stem cell growth factor project, biochemical, small-molecule microarray, fluorescence 635/667 (AID 1087).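 Note: score merges spot fluorescence at 667nm with spot signal to noise ratio.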 The note with it: higher = more signal.
The test system of assay [11] is PRMT1 (protein arginine N-methyltransferase 1). Nature of the assay: small molecules binding arginine methyltransferase PRMT1 – biochemical, small-molecule microarray, 635 nm fluorescence, primary screen (AID 1088).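 Note: binding of Prmt1 protein to compounds spotted on small-molecule microarray slides.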 The note with it: higher = more signal.
Assay [12] in a line: growth effects on S. cerevisiae YJM789 – YJM789 clinical isolate, OD600, 24 h, basal, primary screen (AID 1089).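 Note: growth of clinical yeast isolate S. cerevisiae YJM 789 seeded 1000 cells per well; test concentration not given here.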 Conditions: higher = more signal, called active from +8 up or from −8 down.
A short description of assay [13]: S. pombe growth modifiers, basal conditions – strain 972, OD600, 24 h, no modulator, primary screen (AID 1090).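 Note: basal condition with compound alone and no growth modifier present; test concentration not given here.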 Conditions: S. pombe 972 growth, higher = more signal, called active from +8 up or from −8 down.
A short description of assay [14]: budding yeast growth modifiers under rapamycin – strain BY4716, OD600, 96 h, primary screen (AID 1091). Note: test concentration not given here. The note with it: S. cerevisiae BY4716 + rapamycin, higher = more signal, called active from +8 up or from −8 down.
Assay [15] addresses Torsin-1A-interacting protein 2 (Homo sapiens) (UniProt Q8NFQ8). Nature of the assay: small molecules binding lysate-expressed LULL1 – cell lysate, human LULL1 lysate, 635/667 nm fluorescence, primary screen (AID 1092).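 Note: score merges per-feature 667 nm fluorescence with signal-to-noise.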 Conditions: small-molecule microarray, hLULL1 lysate binding, 635 nm fluorescence; higher = more signal.
Assay [16] can be described thus: optical density change of DRC41 E. coli – strain DRC41, OD650, 24 h, E. coli filamentation project, primary screen (AID 1093).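 Note: MC1000 strain lacking acrAB efflux and sulA so SOS filamentation is blocked; test concentration not given here.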 The note with it: E. coli DRC41 growth, higher = more signal, called active from +8 up or from −8 down.
A short description of assay [17]: probe aLefty2 binding to arrayed compounds – biochemical, biotinylated probe, 635/667 nm fluorescence, primary screen (AID 1094).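 Note: score merges spot fluorescence near 667 nm with spot signal-to-noise ratio.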 Conditions: small-molecule microarray, higher = more signal.
The subject of assay [18] is Noggin (protein binding on small-molecule microarray). Put plainly: small molecules binding Noggin protein – biochemical, 635/667 nm fluorescence, primary screen (AID 1095).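 Note: score merges 667 nm feature fluorescence with signal to noise over triplicate slides.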 The note with it: 635 nm fluorescence, higher = more signal.
Assay [19] addresses Neurogenic locus notch homolog protein 3 (Homo sapiens) (UniProt Q9UM47). Nature of the assay: small molecules binding NOTCH3 protein – biochemical, 635/667 nm fluorescence, primary screen (AID 1096). Conditions: small-molecule microarray, 635 nm fluorescence, higher = more signal.
Assay [20] in a line: probe aEGFR binding to arrayed compounds – biochemical, biotinylated probe, 635/667 nm fluorescence, primary screen (AID 1097).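 Note: probe is a biotinylated anti-EGFR antibody binding compounds printed on slides; score combines fluorescence near 667 nm and signal to noise of each spot.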 Conditions: small-molecule microarray, higher = more signal.

Calls of active or inactive are those of the source.

Chain of Neurogenic locus notch homolog protein 3 (Homo sapiens) (Q9UM47 whole entry, looked up): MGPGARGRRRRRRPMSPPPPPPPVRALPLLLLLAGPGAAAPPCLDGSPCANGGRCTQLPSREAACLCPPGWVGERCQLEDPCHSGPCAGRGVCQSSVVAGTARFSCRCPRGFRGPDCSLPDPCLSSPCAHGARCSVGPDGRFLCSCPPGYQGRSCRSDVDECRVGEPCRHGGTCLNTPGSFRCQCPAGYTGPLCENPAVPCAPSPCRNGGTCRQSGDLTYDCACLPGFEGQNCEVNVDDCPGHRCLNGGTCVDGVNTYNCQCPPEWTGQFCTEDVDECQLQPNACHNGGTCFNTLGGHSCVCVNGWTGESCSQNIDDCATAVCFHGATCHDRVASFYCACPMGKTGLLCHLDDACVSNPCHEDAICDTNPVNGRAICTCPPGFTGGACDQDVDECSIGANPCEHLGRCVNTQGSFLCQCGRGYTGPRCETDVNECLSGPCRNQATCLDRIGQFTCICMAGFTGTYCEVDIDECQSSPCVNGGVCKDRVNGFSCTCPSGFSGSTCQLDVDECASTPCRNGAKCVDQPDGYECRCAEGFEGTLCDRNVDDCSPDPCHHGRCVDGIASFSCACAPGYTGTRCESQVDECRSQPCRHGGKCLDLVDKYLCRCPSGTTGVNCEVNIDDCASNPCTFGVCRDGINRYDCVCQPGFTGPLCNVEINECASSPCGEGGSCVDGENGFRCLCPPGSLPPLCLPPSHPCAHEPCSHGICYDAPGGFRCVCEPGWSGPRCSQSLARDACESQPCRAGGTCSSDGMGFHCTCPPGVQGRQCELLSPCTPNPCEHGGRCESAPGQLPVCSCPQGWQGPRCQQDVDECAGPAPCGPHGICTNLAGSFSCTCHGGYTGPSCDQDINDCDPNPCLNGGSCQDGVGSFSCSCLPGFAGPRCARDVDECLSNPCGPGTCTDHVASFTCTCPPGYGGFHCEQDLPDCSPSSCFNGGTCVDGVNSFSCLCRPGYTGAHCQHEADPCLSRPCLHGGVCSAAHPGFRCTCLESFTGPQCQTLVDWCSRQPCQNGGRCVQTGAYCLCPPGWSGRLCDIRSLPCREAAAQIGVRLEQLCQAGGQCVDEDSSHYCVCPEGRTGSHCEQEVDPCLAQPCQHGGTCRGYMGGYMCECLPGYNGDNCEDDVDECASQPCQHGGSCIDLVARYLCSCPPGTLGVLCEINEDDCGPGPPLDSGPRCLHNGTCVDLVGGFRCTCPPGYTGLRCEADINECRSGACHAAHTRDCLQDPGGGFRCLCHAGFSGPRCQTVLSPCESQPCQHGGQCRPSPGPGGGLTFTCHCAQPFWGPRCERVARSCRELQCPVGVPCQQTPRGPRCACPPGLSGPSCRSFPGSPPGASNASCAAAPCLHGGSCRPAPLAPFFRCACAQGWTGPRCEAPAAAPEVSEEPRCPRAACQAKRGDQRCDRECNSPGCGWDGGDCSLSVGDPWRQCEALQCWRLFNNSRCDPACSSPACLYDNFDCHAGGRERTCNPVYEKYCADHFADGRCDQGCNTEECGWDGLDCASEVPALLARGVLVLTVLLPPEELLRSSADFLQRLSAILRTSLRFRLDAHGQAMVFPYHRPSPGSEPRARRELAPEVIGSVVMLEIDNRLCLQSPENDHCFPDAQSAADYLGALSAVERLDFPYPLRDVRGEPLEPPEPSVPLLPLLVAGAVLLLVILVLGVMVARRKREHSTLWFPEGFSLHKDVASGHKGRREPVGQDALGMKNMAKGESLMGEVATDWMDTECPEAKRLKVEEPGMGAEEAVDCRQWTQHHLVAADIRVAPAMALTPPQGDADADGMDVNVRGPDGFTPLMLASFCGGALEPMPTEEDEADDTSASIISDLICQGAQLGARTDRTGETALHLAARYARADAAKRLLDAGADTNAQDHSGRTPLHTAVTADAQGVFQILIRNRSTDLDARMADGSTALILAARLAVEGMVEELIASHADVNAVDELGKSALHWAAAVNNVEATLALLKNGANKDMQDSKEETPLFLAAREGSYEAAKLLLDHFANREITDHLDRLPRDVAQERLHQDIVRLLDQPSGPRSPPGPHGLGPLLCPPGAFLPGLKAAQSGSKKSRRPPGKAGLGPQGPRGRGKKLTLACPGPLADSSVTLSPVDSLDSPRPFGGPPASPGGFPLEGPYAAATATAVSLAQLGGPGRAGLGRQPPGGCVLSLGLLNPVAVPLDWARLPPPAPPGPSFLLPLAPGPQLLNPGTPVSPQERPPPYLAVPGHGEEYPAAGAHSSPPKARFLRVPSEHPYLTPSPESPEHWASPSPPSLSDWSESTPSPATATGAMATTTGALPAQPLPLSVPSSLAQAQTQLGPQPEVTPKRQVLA
Chain of Torsin-1A-interacting protein 2 (Homo sapiens) (Q8NFQ8 whole entry, looked up): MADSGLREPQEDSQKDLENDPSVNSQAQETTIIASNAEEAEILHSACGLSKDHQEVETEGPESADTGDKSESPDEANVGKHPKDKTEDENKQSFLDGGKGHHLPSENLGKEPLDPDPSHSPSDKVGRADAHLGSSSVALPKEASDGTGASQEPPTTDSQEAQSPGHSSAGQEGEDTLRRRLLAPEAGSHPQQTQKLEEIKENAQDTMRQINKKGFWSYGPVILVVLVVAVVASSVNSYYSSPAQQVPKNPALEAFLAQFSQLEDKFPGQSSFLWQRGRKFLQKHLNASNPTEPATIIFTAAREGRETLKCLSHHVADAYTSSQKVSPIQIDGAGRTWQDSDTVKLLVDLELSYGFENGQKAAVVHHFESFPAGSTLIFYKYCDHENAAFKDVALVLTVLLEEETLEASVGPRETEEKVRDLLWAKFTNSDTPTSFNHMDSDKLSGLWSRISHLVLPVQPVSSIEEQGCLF

On to `O=C1C2C=CC(C(O)C=Cc3ccc([N+](=O)[O-])cc3)N(Nc3ccccc3F)C2C(=O)N1c1ccccc1` (stereo not given), for which the composite z-score in assay [1] came out at 0.133; in assay [2] it was 0.537; in assay [3], 0.0135; in [4], 1.03; in assay [5], 1.51; in assay [6] it was 1.39. Also, the composite z-score in assay [7] came to 1.16; in [9], 1.11; in [10], 0.0274; in assay [11] it was 1.57; in assay [15] it was 3.1; in assay [17], 0.0511. For the same molecule, the results for the composite z-score in [18], in assay [19] and in [20] were 0.0689, 0.994 and 0.293, respectively. Also, the z-score is 0.477 (inactive) in [8]; 0.612 (inactive) in assay [12]; 2.1 (inactive) in assay [13]; 1.47 (inactive) in assay [14]; -1.04 (inactive) in assay [16].

On to `COC(=O)[C@@]1(Cc2ccccc2)[C@H]2c3cc(C(=O)N4CCCC4)n(Cc4c(CO)[nH]cc(C)c4=O)c3C[C@H]2CN1C(=O)c1ccccc1`, for which the composite z-score in [1] was 1.13; in assay [2], -0.0496; in [3], 0.2; in [4] it was 0.647; in assay [5], 1.63; in assay [6], 1.96. Besides, the composite z-score in assay [7] was 1.17; in assay [9], 0.915; in assay [10], -0.121; in assay [11], 0.138; in assay [15], 3.18; in [17], 0.539. For the same molecule, the composite z-score in [18] was -0.218; in [19], 0.12; in assay [20] it was 0.0478. The z-score in assay [8] is 1.39 (inactive); in assay [12], -0.0602 (inactive); in assay [13], 0.94 (inactive); in assay [14] it was 0.171 (inactive); in assay [16], -0.799 (inactive).

On to `CC[C@@H]1C=C(C(=O)O)[C@H](c2cccc3ccccc23)N1S(=O)(=O)c1ccc(C)cc1`, for which the composite z-score in [1] is -0.0805; in assay [2] it was -0.26; in assay [3], -0.0162; in assay [4], 0.184; in assay [5] it was 0.709; in [6], 1.94. Moreover, the composite z-score in [7] was 0.573; in assay [9], 0.279; in [10], -0.0645; in assay [11], 0.479; in assay [15], 3; in assay [17] it was -0.0537. In addition, the composite z-score in assay [18] is 0.0891; in assay [19] it was 0.814; in assay [20], -0.0356. The z-score in [8] was -3.41 (inactive); in [12], -0.118 (inactive); in [13] it was 1.49 (inactive); in [14] it was -0.168 (inactive); in [16], -0.428 (inactive).

On to `COCCOC(=O)N1C(=O)[C@@]2(c3cc(C#CCCO)ccc31)[C@H](c1ccc(O)cc1)N1[C@H](c3ccccc3)[C@H](c3ccccc3)OC(=O)[C@H]1[C@@H]2C(=O)N1CCN(c2ncccn2)CC1`, for which the composite z-score is -0.788 in assay [1]; 0.325 in assay [2]; 0.005 in assay [3]; 0.792 in assay [4]; 1.44 in assay [5]; 1.49 in assay [6]. Besides, the composite z-score in [7] came to 1.24; in assay [9], 0.437; in assay [10] it was 0.783; in [11], 1.53; in assay [15] it was 3.17; in [17], 0.837. Moreover, the composite z-score in [18] was 1.58; in [19] it was 1.01; in assay [20], -0.283. In addition, the z-score in assay [8] was -0.606 (inactive); in assay [12], 0.356 (inactive); in assay [13], 0.686 (inactive); in assay [14], 1.6 (inactive); in assay [16], 0.531 (inactive).

For the molecule `COC(=O)[C@@]1(Cc2ccc(OC)cc2)[C@H]2c3cc(C(=O)N4CCCC4)n(CCCNc4ncc(C(F)(F)F)cc4Cl)c3C[C@H]2CN1C(=O)c1ccccc1`, the composite z-score is 0.965 in [1]; 0.103 in assay [2]; 0.578 in assay [3]; 0.583 in assay [4]; 1.7 in [5]; 1.71 in assay [6]. The composite z-score in assay [7] is 0.709; in [9], 2.32; in assay [10], 1.31; in assay [11], 0.0457; in assay [15] it was 1.8; in assay [17], 0.987. The composite z-score in [18] stood at 0.341; in assay [19], 0.656; in assay [20], 0.939. In addition, the z-score is 2.95 (inactive) in assay [8]; -0.496 (inactive) in assay [12]; 1.11 (inactive) in [13]; 1.35 (inactive) in assay [14]; -0.537 (inactive) in assay [16].
